TEAD-YAP block: TEAD-YAP interaction inhibition | HEK-TIYL cells, TEAD-Gal4/YAP UAS-luciferase luminescence | inhibition, % at 9.12 µM | hit rate 1.4% among 640,000; in the data active = inhibition above about 32%;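 note: 0% = median of test compound wells and 100% = reference inhibitor wells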
MITF primary: blocks human microphthalmia-associated transcription factor | inhibition, % at 2.6 µM | hit rate 0.91% among 650,000 | AlphaScreen MITF homodimerization, bead proximity signal | O75030; in the data active = inhibition above about 50%;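 note: 0% = vehicle wells with protein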
FBW7 act: activators of human E3 ligase FBW7; Q969H0; AlphaScreen FBW7–phospho-cyclin E peptide binding, activator screen; normalized activity (activation), % at 26.1 µM; hit rate 0.13% among 650,000; in the data active = normalized activity above about 1.9%;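 note: purified mutant Fbw7 with reduced substrate affinity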
Target sequence (Q969H0 whole entry, looked up): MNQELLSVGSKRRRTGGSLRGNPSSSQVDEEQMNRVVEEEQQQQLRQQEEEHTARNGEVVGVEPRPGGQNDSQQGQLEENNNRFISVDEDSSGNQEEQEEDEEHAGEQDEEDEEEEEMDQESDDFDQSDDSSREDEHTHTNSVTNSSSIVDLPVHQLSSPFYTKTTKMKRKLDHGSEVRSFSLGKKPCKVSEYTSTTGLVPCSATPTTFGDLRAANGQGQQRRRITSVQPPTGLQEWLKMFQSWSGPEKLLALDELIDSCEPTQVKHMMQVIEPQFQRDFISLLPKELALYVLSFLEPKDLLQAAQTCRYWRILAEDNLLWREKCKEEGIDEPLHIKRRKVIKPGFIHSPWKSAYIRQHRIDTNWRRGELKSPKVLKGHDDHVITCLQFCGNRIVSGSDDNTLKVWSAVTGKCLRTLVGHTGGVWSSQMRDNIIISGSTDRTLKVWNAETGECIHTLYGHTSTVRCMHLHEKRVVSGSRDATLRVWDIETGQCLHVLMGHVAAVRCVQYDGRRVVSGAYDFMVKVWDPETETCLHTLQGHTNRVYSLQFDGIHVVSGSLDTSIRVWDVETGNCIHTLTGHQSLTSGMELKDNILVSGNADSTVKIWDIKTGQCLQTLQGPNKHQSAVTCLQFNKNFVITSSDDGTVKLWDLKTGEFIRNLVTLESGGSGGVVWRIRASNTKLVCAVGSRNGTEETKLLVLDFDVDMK
GPR151 activ: activates the human receptor GPR151; Q8TDV0; PathHunter beta-arrestin GPR151 cells, luminescence; activation, % at 11.2 µM; hit rate 1% among 650,000; AID 1508602; in the data active = activation above about 4.9%;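 note: 0% = median of compound wells and 100% = cells with positive control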
Starred values were filed as active, the others as inactive. Only some compounds are listed: those with a hit (about 3.5% of all), similar ones and a draw of the others.

SMILES	TEAD-YAP block	MITF primary	FBW7 act	GPR151 activ
Cc1ccc(C(=O)CCC(=O)OCC(=O)Nc2ccccc2C#N)cc1	13.2	8.0	0.1	-1.2
CNC(=O)/C(C#N)=C/c1c(Oc2ccc(C(C)(C)C)cc2)nc2c(C)cccn2c1=O	-4.2	12.2	0.0	-0.5
Cc1ccc(N2C(=O)SC(Nc3ccccc3)C2=O)cc1 (centres undefined)	-42.8	13.1	0.1	0.6
CNC(=O)c1ccnc(Nc2cc(Nc3ccccc3C(=O)NC)c(C(F)(F)F)cn2)c1	85.2*	0.9	0.3	-1.1
CCN(CC)C(=O)CN1C(=O)C2(Nc3ccccc3C(=O)N2Cc2ccccc2)c2ccccc21 (centres undefined)	11.9	8.5	0.0	2.0
O=C(NCc1cccc(Oc2ccc(F)cc2)c1)c1ccccn1	53.6*	-3.3	-0.1	-0.5
CC1(C)CC(=O)C=C(NNC(=O)/C(=C/c2ccccc2)CCO)C1	11.4	10.7	1.9*	0.6
Nc1cc2c3c(c1)C(c1ccccc1)CCN3CCC2c1ccccc1 (centres undefined)	23.6	-2.6	6.3*	-0.3
Cc1cccc2cc(C#N)c(SCC(=O)N3CC(=O)Nc4ccccc43)nc12	52.9*	4.8	-0.1	4.7
COc1cc(SC)ccc1C(=O)Nc1nc2c(s1)CCCC2	98.3*	5.2	0.4	-7.4
COc1ccc(CCNc2cc(C)nc(Nc3cc(OC)c(OC)c(OC)c3)n2)cc1	35.8*	1.3	-0.2	1.8
O=C(c1ccc(-c2nnc(-c3ccccc3)o2)cc1)N1CCOCC1	42.9*	-13.7	0.2	-9.8
Cc1ccc(C(=O)N/N=C\c2cccc(OC(=O)c3ccco3)c2)cn1	1.2	-9.3	2.2*	1.7
Cc1[nH]n(-c2ccccc2)c(=O)c1/C=N/Nc1nnc(C)c(=O)[nH]1	15.4	100.7*	-0.2	0.3
COc1ccc(CC(=O)Nc2ccccc2C(F)(F)F)cc1	-1.0	15.5	0.2	-0.5
C=CCc1cccc2cc(C(=O)Nc3ccc4c(c3)OCO4)c(=O)oc12	11.8	8.6	0.5	-0.9
N#Cc1c(N)nc(SCC(=O)c2ccc(F)cc2)c(C#N)c1-c1ccc(O)cc1	34.2*	-4.7	-0.1	3.6
O=C(O)C1CCC1C(=O)N1CCC2(CC1)OCCc1c2[nH]c2ccccc12 (centres undefined)	-17.2	3.5	-0.4	-0.4
O=C(CN1CCCC1)Nc1ccc(-c2nc3cc(NC(=O)CN4CCCC4)ccc3o2)cc1	36.4*	-2.9	0.0	0.3
O=C(CN1CCN(C/C=C/c2ccccc2)CC1)NCCCc1ccccc1	1.2	0.6	0.0	-0.9
CN(c1ccccc1)c1ccc(C2NN=C(c3ccccc3)S2)cc1 (centres undefined)	-1.0	-34.3	2.1*	-1.9
COc1ccc(CNc2cc(C)ccn2)cc1OC	-6.8	-24.6	-0.3	0.0
Cc1nc2ccccc2n1CC1CCN(S(=O)(=O)/C=C/c2ccccc2)CC1	32.8*	-2.8	-0.2	-0.2
O=C(/C=C/Nc1ccc([N+](=O)[O-])cc1Br)c1ccccc1	42.7*	7.2	0.1	-0.8
Cc1ccc(-c2csc(NS(=O)(=O)c3c(C)[nH]c(=O)[nH]c3=O)n2)cc1	-12.0	3.1	0.4	-1.8
SMILES	TEAD-YAP block	MITF primary	FBW7 act	GPR151 activ
CCC(=O)Nc1ccc2oc(-c3cccc(C)c3)nc2c1	82.1*	8.3	-0.1	-6.5
CC(=O)Nc1ccc(Nc2nc(Nc3nc4ccccc4n3C)nc3c2ncn3-c2ccccc2)cc1	32.2*	-1.0	-0.1	1.3
OC(CNCCNCC(O)COc1ccccc1)COc1ccccc1 (centres undefined)	6.7	18.9	0.1	-1.2
Cc1nnc(N/N=C/c2ccccc2)[nH]c1=O	-4.4	-7.2	-0.2	0.3
O=C(COc1ccc(Cl)cc1Cl)NNC(=O)c1cc2ccccc2oc1=O	-1.8	5.0	0.0	1.0
OCCNc1c2ccccc2nc2ccccc12	71.0*	2.7	0.4	-0.3
Cc1csc(C(=O)N2CCN(Cc3c(C)noc3C)CC2)c1	-8.0	-9.1	-0.1	-2.1
O=C1CCCN1CCn1cnc2c(NCc3ccccc3)nc(NCc3cccnc3)nc21	0.0	4.0	0.5	-2.0
CCN(CC)CCOc1cccc(Cl)c1	-2.2	35.4	0.5	0.0
COC(=O)COc1ccc(/C=C2\SC(=O)N(CC(=O)Nc3ccc(C)cc3)C2=O)cc1	2.6	-9.0	-0.3	1.1
COc1ccc(/C=C/c2nc3ccccc3c(=O)o2)cc1	75.2*	-5.2	0.1	-10.3
O=C(O)c1cccc(COc2ccc3ccccc3c2)c1	85.6*	-25.7	-0.1	-12.9
CN=c1scc(-c2ccccc2)n1/N=C/c1ccsc1	99.0*	29.1	-0.2	-2.2
COc1ccc2cc3cc(C(=O)N4CCCCC4C)oc3nc2c1 (centres undefined)	35.9*	-6.5	-0.2	-2.7
COc1ccc(-c2cc(N3CCN(C/C=C/c4ccccc4)CC3)ncn2)cc1	35.3*	-8.9	0.0	0.8
COC(=O)c1ccc(NC(=O)C2(S(=O)(=O)c3ccc(Cl)cc3)CC2)cc1	-2.1	-5.5	-0.1	0.7
O=c1c2sc(=S)n(-c3ccccc3)c2nc(SCc2nc3ccccc3[nH]2)n1-c1ccccc1	33.0*	-7.2	-0.2	-2.1
Cc1cc(NC(=O)CCCC(=O)c2ccccc2)n[nH]1	46.9*	9.0	0.3	3.2
CCN(C(C)=O)c1nnc(-c2ccc(C)cc2)s1	47.5*	-1.0	-0.1	-4.1
Fc1ccc(Nc2nc3nonc3nc2Nc2ccc(F)cc2)cc1	61.3*	-4.3	-0.1	0.2
O=C(Cn1c2ccccc2n2cc(-c3ccccc3)cc12)N1CCCC1	-18.3	21.7	0.8	1.1
OC(COc1ccc(Cl)cc1)CN1C2=NCCN2c2ccccc21 (centres undefined)	40.0*	11.0	0.5	-0.7
Cc1cccc(-n2c(C)cc(C=C3C(=O)NC(=S)NC3=O)c2C)c1	11.8	-10.9	-0.2	-0.3
Cc1occc1C(=O)N/N=C/c1c(O)ccc2ccccc12	46.7*	-8.8	-0.7	0.5
CCOc1ccc2ccccc2c1/C=C1/C(=O)NC(=S)N(Cc2ccco2)C1=O	-17.7	76.5*	-1.0	-0.8
COc1cccc(-n2cc(-c3cc4ccccc4oc3=O)[nH]c2=S)c1	94.8*	1.4	0.0	-8.1
CC(=O)N1CCN(Cc2ccccc2)CC1C(=O)NCc1ccco1 (centres undefined)	0.2	1.2	-0.1	0.0
CCOC(=O)Nc1nc2ccc(OCC)cc2s1	0.7	7.9	-0.1	-0.6
O=C(/C=C/Nc1ccc(F)cc1Br)c1ccccc1	85.9*	5.9	-0.1	-4.5

Screening data (PubChem BioAssay)
